Screening data deposited in PubChem BioAssay by National Center for Advancing Translational Sciences (NCATS).
In the library only some 13% were active in any assay of this set; here they are far more common.
LASV entry inh = qHTS for Inhibitors of binding or entry into cells for Lassa Virus; Lassa virus pseudotype entry inhibition, cell reporter; Potency, µM (series often up to 37.9 µM), usual class: inhibitors; hit rate 1.2% among 300,000; AID 540256, 2011; calls by dose curve; tested in HEK293 cells; further: nearly all actives have a fitted effect of over 50% in size
HCV inhibitor = qHTS Assay for Inhibitors of Hepatitis C Virus (HCV); Huh7.5.1 HCVcc-Cre infection, luciferase reporter, 44 h; Potency, µM (top dose mostly 41.8 µM), actives largely listed as inhibitors; hit rate 3.4% among 340,000; active means well fitted inhibition curve with a large enough effect; inconclusive means small, poorly fitted or top-dose-only effect, or another doubt; inactive means no such curve, though single readings can be large or run the other way
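Reporter virus HCVcc-Cre (~0.5 moi) infects cells exposed to compound; seeding density 1,000 cells/well with 4 h settling beforehand. Luminescence, 15 sec read, taken 44 h post-infection following a 15 min RT substrate incubation.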
FMDV antiviral = High Throughput Screening for Foot and Mouth Disease Virus Antivirals | FMDV antiviral cell-based qHTS | hit rate 1.2% among 410,000 | Potency, µM (titrated, usually from 57.9 µM), usual class: inhibitors; calls by dose curve; tested in HEK293T cells; further: read-out not given here; nearly all actives have a fitted effect of over 45% in size
CHX counter = Cycloheximide Counterscreen for Small Molecule Inhibitors of Shiga Toxin; cell reporter, cycloheximide protein synthesis inhibition counterscreen; max response, %; hit rate 12% among 300,000; AID 2314, 2010; in the data active means max response mostly above about 13%, no sharp cut-off; inactive means mostly below about 14%; further: read at 38.3 µM for the half of the compounds with a filed dose
MARV entry inh = qHTS for inhibitors of binding or entry into cells for Marburg Virus; Marburg virus pseudotyped entry inhibition, cell reporter; Potency, µM (series often up to 37.8 µM), most hits filed as inhibitors; hit rate 1.8% among 300,000; calls by dose curve; tested in HEK293 cells
Shiga toxin inh = A qHTS for Small Molecule Inhibitors of Shiga Toxin; hit rate 9.2% among 290,000; Vero cells, Shiga toxin protein synthesis inhibition reporter; inhibition, % at 38.7 µM; AID 2315, 2010; in the data active means inhibition mostly above about 28%, no sharp cut-off; inactive means mostly below about 43%
Numbers stand for hits; – = inactive; ? = inconclusive; · = no result shown; [ ] = another dose, or the depositor's remark.

SMILES	LASV entry inh	HCV inhibitor	FMDV antiviral	CHX counter	MARV entry inh	Shiga toxin inh
CC(=O)Nc1ccc(S(=O)(=O)NCCC(=O)NNC(=O)c2ccncc2)cc1	–	–	–	·	–	·
COc1ccc(-c2noc(-c3ccccc3C(=O)NCC3CCCO3)n2)cc1 (stereo not drawn)	?	–	–	19	–	–
COCCN(C(=O)Cc1cccs1)C(C(=O)NC1CCCC1)c1cc(OC)c(OC)c(OC)c1 (stereo not drawn)	–	–	–	49	–	111
Cc1ccc(C(=O)NC(=S)Nc2cc(-c3nc4ccccc4s3)ccc2C)cc1	–	–	–	65.2	?	116.9
NC(=O)CC(NC(=O)Cc1ccc(Cl)cc1)c1ccc(NCCCN2CCCC2=O)c([N+](=O)[O-])c1 (stereo not drawn)	·	–	–	–	·	–
C/C(=N\NC(=O)c1ccc2c(c1)OCCO2)c1ccccc1	?	–	–	21	?	52
Cc1ncsc1CCOC(=O)c1cccnc1	–	–	·	–	–	–
COc1ccc(NC(=O)CN(C)C(=O)c2sc3ccccc3c2Cl)cc1	?	?	–	·	–	·
CCOC(=O)c1c(N)sc2c1CCC(CC)C2 (stereo not drawn)	–	–	–	–	–	–
COc1cccc(-c2ccc(SCC(=O)NC3CCCCC3)nn2)c1	?	–	–	20	–	–
Nc1ccccc1C(=O)/C=C/c1ccc2c(c1)OCO2	?	–[8.37 µM]	–	69.0	?	116.4
COc1ccc2[nH]c(=O)c(CNc3cc(C)ccc3C)cc2c1	?	–	?	13.8	?	43.5
CC(=O)CC(C)(C)Nc1nc2ccc([N+](=O)[O-])cc2o1	–	–	–	–	–	–
CCNC(=S)NNC(=O)c1csc(C(C)C)c1	–	–	–	51	?	77
COc1ccc(OC)c(S(=O)(=O)N(C)CC(=O)Nc2cc(Cl)ccc2OC)c1	–	11µM	?	–	–	–
COc1ccc(CCC(=O)OCC(=O)Nc2ccccc2)cc1	–	–	–	20	?	–
O=C(N/N=C1\NC(=O)C(CO)(CO)S1)c1ccccc1	–	–	–	–	–	–
C/C(=N\NC(=O)c1cccc(Cl)c1)C1C(=O)c2ccccc2C1=O	?	?	–	52	–	73
CCCc1ccc2oc(C(=O)N3CCC(N4CCCC(O)C4)CC3)c(C)c2c1 (stereo not drawn)	·	–	–	–	·	–
COc1ccccc1Nc1nc2c(s1)CCC2	–	–	–	36	–	68
CN(C)CC(=O)c1ccc(-c2ccccc2)cc1	–	–	–	23.7	–	–
CCN(CC)S(=O)(=O)c1ccc(N2CCOCC2)c(NC(=O)c2cc(=O)[nH]c3ccccc23)c1	–	–	–	–	?	–
COc1ccc(C(=O)COC(=O)CCc2ccccc2)cc1	–	–	–	–	–	–
COc1cccc(NC(=O)c2cccc(OC)c2OC)c1	?	?	–	70	–	125
CN(C)S(=O)(=O)c1ccc(NC(=S)NC(=O)c2cccs2)cc1	–	–	–	10.8	–	–
SMILES	LASV entry inh	HCV inhibitor	FMDV antiviral	CHX counter	MARV entry inh	Shiga toxin inh
O=S(=O)(Nc1ccc(O)c2ccccc12)c1cccs1	?	?	?	–	?	–
O=C(/C=C/Nc1ccccc1Oc1ccccc1)c1ccco1	?	?	–	51	?	119
Oc1ccc(C=NNc2nc3ccccc3s2)c(O)c1	?	?	–	·	?	·
C=CCn1c(Oc2cccc(C)c2)nc2c1c(=O)n(C)c(=O)n2C	·	–	–	–	·	–
CC1(C)OC2C(CO)OC(n3cnc4c(=O)[nH]c(N)nc43)C2O1 (stereo not drawn)	·	·	–	·	·	·
C[C@@H]1CN([C@@H](C)CO)S(=O)(=O)c2ccc(Br)cc2O[C@@H]1CN(C)C(=O)c1ccncc1	·	·	–	·	·	·
Cn1nnnc1N=N/C(=N/Nc1ccccc1)c1ccccc1	?	4µM	–	17	1µM	–
CCOC(=O)c1cccc(NC(=O)CCc2c(C)nc3cc(-c4ccc(Cl)cc4)nn3c2C)c1	?	·	?	·	–	·
Cc1nn(C(C)C(=O)NCCN2CCCCCC2)c(=O)c2nn(-c3ccccc3)c(C)c12 (stereo not drawn)	–	–	–	–	–	–
CC1(C)CC2CC(C)(CN2S(=O)(=O)c2ccc(C(=O)Nc3cccc(S(=O)(=O)N4CCOCC4)c3)cc2)C1 (stereo not drawn)	?	11µM	?	–	5.2µM	–
CN(C)C(=O)c1cccc(-c2cc(NC=O)c3ncc(-c4ccc(F)c(Cl)c4)n3c2)c1	·	·	–	·	·	·
Cc1cc(SCC(=O)OCC(=O)N2CCCC2=O)c(C)cc1Br	?	–	–	·	–	·
O/N=C/c1cn(-c2ccccc2)nc1-c1ccccc1	–	?	–	14	?	–
Fc1ccc2nc(C3CCN(Cc4nc(CC5CC5)no4)CC3)[nH]c2c1	–	–	–	15	–	–
COc1ccccc1NS(=O)(=O)c1ccc(N2CCOCC2)c(NC(=O)c2ccco2)c1	·	11µM	–	–	–	–
CCOC(=O)CCc1c(C)c2ccc(OCc3ccc([N+](=O)[O-])cc3)cc2oc1=O	–	–	–	–	–	–
Cc1cc(NC(=O)OC2CCCCC2)ccc1[N+](=O)[O-]	?	?	–	55	10µM	123
O=C1NC(=O)C(=Cc2ccc(Cl)c(Cl)c2)S1	–	–	–	·	–	·
Cc1nc(NC(=O)CSc2nnnn2C)sc1C	–	–	–	39.5	–	70.7
O=C(NCCN1CCOCC1)c1ccc(Cl)c(S(=O)(=O)N2CCCC2)c1	–	–	–	–	–	–
Fc1ccc(-c2csc(Nc3ccccn3)n2)c(F)c1	·	?	–	46	·	40
COc1ccc(OCC(=O)Nc2ccc3c(c2)C(=O)NC3=O)cc1	·	–	–	–	·	–
O=C(Nc1ccc2c(c1)OCO2)c1cnccn1	·	–	–	21	–	88
Cc1cc(C(=O)COC(=O)c2cc(Cl)ccc2N)c(C)n1Cc1ccco1	?	?	–	91	?	119
CC(C)(C)S(=O)(=O)c1ccccc1C(=O)O	–	–	–	–	–	–
Cn1c(=O)c2c(nc(CN3CCOCC3)n2CCc2ccccc2)n(C)c1=O	–	–	–	–	–	–
Cc1cc(C)n(CC(=O)Nc2cccc(C(F)(F)F)c2)n1	·	–	–	–	·	–
O=[N+]([O-])c1cc(-c2cnc3ccccc3n2)ccc1Oc1ccc(Cl)cc1	·	?	–	38	·	39
